KDM5B inhibitor: blocks human KDM5B histone demethylase activity | Q9UGL1 | actives 2.6% (n = 220,000) | KDM5B demethylase, FDH-coupled NADH fluorescence (FDH is formaldehyde dehydrogenase) | Potency, µM (series often up to 57.7 µM), most hits filed as inhibitors; active = well fitted inhibition curve with a large enough effect; note: 0% is about no effect; nearly all actives have a fitted effect of over 70% in size
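Coupled FDH/NAD⁺ fluorescence readout. KDM5BΔAP 200 nM final; compound titration, 10 min RT preincubation; substrate mix 12.5 µM H3K4me3, 25 µM 2-OG, 50 µM Fe(II), 100 µM ascorbate, 0.25 mM NAD⁺, 0.25 U/mL FDH; ΔRFU over 30 min.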
Numbers without * were called inactive; i = inactive; [ ] = remark or other dose. Many of the other results were omitted from the sample, so hits are more common in it than they were. Potency is the fitted concentration of half-maximal effect.

SMILES	KDM5B inhibitor
CCC1Oc2ccccc2N(CC(=O)NC2CCCCC2)C1=O (stereo not given)	i
O=C(NC1CCCCC1)N1Cc2[nH]cnc2C[C@H]1c1nc(-c2cccc([N+](=O)[O-])c2)no1	4µM*
CCOC(=O)C1=C(CN2CCc3ccccc3C2)NC(=O)NC1c1ccc(CC)cc1 (stereo not given)	i
CC1(CCCCc2ccccc2)COc2ccc(C(=O)NCc3ccncc3)cc2N1 (stereo not given)	32µM*
COc1cccc(CN2CCC3(CC2)Cc2ccccc2CNC3=O)c1	i
C=CCN1CCN(c2nc3c(c(=O)[nH]c(=O)n3C)n2Cc2ccc(Cl)cc2Cl)CC1	i
CC1(CCCCc2ccccc2)COc2ccc(C(=O)NCc3cnccn3)cc2N1 (stereo not given)	i
O=C(NCc1nc(-c2ccccc2)no1)c1cc2cc(Br)ccc2o1	i
Cc1ccc(C)c(OCCn2cc(C(=O)C(F)(F)F)c3cc(Br)ccc32)c1	i
CCC(=O)Oc1ccc(C(=O)Nc2ccc(-c3nc4cc(C)ccc4o3)cc2)cc1	i
CC1CN(C(=O)COc2cc3oc(=O)cc(-c4ccccc4)c3cc2Cl)CCO1 (stereo not given)	i
O=C1c2cc(N3CCOCC3)nc(-c3ccccc3Oc3ccccc3)c2CN1C1COC1	28µM*
O=C(O)CNS(=O)(=O)c1cc(C(=O)O)ccc1Cl	i
CCCCCCCCCCNC(=S)Nc1ccccc1	i
Cc1ccc(CN2CCOC[C@H]2c2ncc(C(C)(C)C)[nH]2)cc1	i
COc1ccccc1-n1cc(-c2nc(C3CCOC3)no2)cn1 (stereo not given)	28µM*
CCCc1noc(-c2cccn3c(CNC(=O)Cc4cccc(OC)c4)nnc23)n1	i
COc1cccc(CN2Cc3nc(N(C)c4ccccc4)ccc3OCC2=O)c1	32µM*
Cc1cc2c(cc1C(=O)N[C@H](c1ccccn1)C1CC(O)C1)OCCO2 (stereo not given in full)	i
CC(C)NC(=O)C1Cn2cccc2C(=O)N1Cc1ccccc1 (stereo not given)	i
COc1cc(C(=O)NC(C)Cn2cccn2)cc(Cl)c1OC (stereo not given)	i
CC(=O)N1CCC(N2C[C@H](NC(=O)c3ccoc3C)[C@@H](C3CC3)C2)CC1	i
Cc1ncc(-c2ccc(S(=O)(=O)Nc3cccc(Cl)c3C)cc2)o1	i
CN(Cc1ccccc1)CC(C#N)C(O)c1ccccn1 (stereo not given)	i
O=C(NCC1CCCO1)c1cc2c(=O)[nH]c(-c3ccccc3)cn2n1 (stereo not given)	22µM*
SMILES	KDM5B inhibitor
CCCN1C(C(C)=O)=C(OC(=O)CC)c2ccccc2S1(=O)=O	i
COc1cc2c(cc1OC)-c1c(c(C(=O)N3CCC(C(N)=O)CC3)nn1-c1ccccc1)C2	i
COc1ccc(-c2nc(-c3ccccc3)nc3c2CN(C(=O)c2ccc(C(F)(F)F)cc2)CC3)cc1	i
CC(C)C(NC(=O)c1ccc(CS(C)(=O)=O)cc1)c1ccc(F)cc1 (stereo not given)	i
CCC(C)C(=O)N1CCC2(CC1)NCCc1c2[nH]c2ccc(OC)cc12 (stereo not given)	32µM*
COc1ccc(-c2cc(C(=O)NCCCOC(C)C)c3cc(Br)ccc3n2)cc1	i
CC1(C)CC(=O)C2=C(C1)OC(=O)CC2c1ccc2ccccc2c1 (stereo not given)	i
CC1(C)CC(NC(=O)Cn2nc3c(cc2=O)CCCCC3)CCO1 (stereo not given)	i
CC(=O)Nc1cc(F)ccc1-c1csc(NC(=O)CCc2ccco2)n1	i
CCCc1noc(-c2cccn3c(CNC(=O)c4cccc(F)c4)nnc23)n1	25µM*
CCNC(=O)C1CCCN(c2ncnc3onc(C)c23)C1 (stereo not given)	i
O=C(Nc1ccc2c(c1)CCC2)N1CCc2c(nc3cc(-c4ccccc4)[nH]n3c2=O)C1	11µM*
COc1ccc(OC)c(C2C(C(=O)c3ccco3)=C(O)C(=O)N2c2nc3ccc(F)cc3s2)c1 (stereo not given)	i
Cc1ccc(COc2ccc(CNC3CC3)cc2)cc1	i
O=C(COC(=O)c1cccc(F)c1)c1ccc([N+](=O)[O-])cc1	i
Cc1ccc(-c2nc(CNC(=O)C3CCNC3)[nH]c2-c2ccccn2)cc1 (stereo not given)	i
COc1ccc2c(c1)c(C(C(=O)O)N1CCN(Cc3cccnc3)CC1)cn2CCC(=O)O (stereo not given)	i
CC(=O)N1CC2(CCCN2Cc2ccc(Cl)cc2)Cc2ccccc21 (stereo not given)	i
COc1ccc(-c2cc(C(=O)NCc3c(C)cc(C)[nH]c3=O)c3c(c2)N(C)CCO3)cn1	35µM*
CC(OC(=O)C12CC3CC(CC(Cl)(C3)C1)C2)C(=O)c1c[nH]c2ccccc12 (stereo not given)	i
COc1ccc(CC(=O)N2CCc3nc(C4CC4)nc(-c4ccc(Cl)cc4)c3C2)cc1	i
Cc1cc(C(=O)NC(C)C23CC4CC(CC(C4)C2)C3)c(C)o1 (stereo not given)	i
CCOc1ccc(NC(=O)CSc2nccn2Cc2ccccc2OC)cc1	i
Cc1cnc(C(=O)N2CCCC(CCc3cccc(F)c3)C2)cn1 (stereo not given)	i
Cc1ccc(C)c(NC(=O)C(C)Sc2nc3ccccc3nc2C)c1 (stereo not given)	i
SMILES	KDM5B inhibitor
CCSc1ccccc1C(=O)Nc1cccc(C)c1C	i
CCCCn1nc(C(=O)Nc2nnc(C)s2)c2ccccc2c1=O	i
CCc1ccccc1NC(=O)c1nc2ccccc2nc1N1CCCCC1	i
FC(F)(F)c1ccc(N2C3CCC2CN(Cc2ccc(-c4ccccc4)cc2)C3)cc1	i
CNc1nc2c(s1)C(c1cccc(F)c1)CC(=O)N2 (stereo not given)	28µM*
COc1cccc(NC(=O)Cn2c(C)ccc(NS(=O)(=O)c3ccccc3)c2=O)c1	i
CCCCCC(=O)Nc1ccc(-c2csc(NC)n2)cc1	i
CCOc1ccccc1/C=C/C(=O)c1cccc(O)c1	i
CCC(NC1CCN(C(=O)c2ccccc2)CC1)c1ccnn1C (stereo not given)	i
N#Cc1cccc(C(=O)N2CC(COc3ccccc3)C3(C2)CN(c2ccccc2)C3)c1 (stereo not given)	35µM*
COc1ccccc1OC(C(=O)NC1CC1)c1ccccc1 (stereo not given)	i
Cc1ccc(S(=O)(=O)Nc2cccc(NC(N)=O)c2)cc1Cl	i
O=C(Nc1ccccc1)C1=NO[C@@H]2CN(Cc3cc(F)ccc3F)C[C@H]12	i
O=C(Cc1ccccc1)NC1CCN(c2ccc(S(=O)(=O)C(F)(F)F)cc2)CC1	i
O=C(NCc1nnc2n1C(C(=O)O)CC2)c1ccc2c(c1)OC(F)(F)O2 (stereo not given)	25µM*
Cc1ccc(NCCC(=O)O)cc1	i
COCCNC(=O)C[C@@H]1C[C@@H](C(C)C)[C@H](CNC(=O)C2CC2)C=C1C	35µM*
Cc1ccc(C2Cn3nnc(-c4noc(-c5cc(Cl)ccc5F)n4)c3CO2)cc1 (stereo not given)	i
O=C(NC1CC1)c1cc(Br)cn2ccnc12	40µM*
C[C@H]1[C@@H]2[C@H]3OC(=O)[C@@H](C)[C@@H]3CC[C@@]2(C)CC[C@@H]1NC(=O)c1ccccn1	i
CC(=O)CC(C)(C)S(=O)(=O)c1cccc2c(S(=O)(=O)C(C)(C)CC(C)=O)cccc12	i
O=c1n(-c2ccc(F)cc2F)nc2n1CCN([S+](=O)([O-])c1cccs1)C2	i
COc1ncccc1-c1cc(-c2ccc(=O)[nH]c2)c2cncn2c1	28µM*
COc1ccccc1NC(=O)Cn1c(C)ccc(NC(=O)Nc2ccc(C)cc2)c1=O	18µM*
O=C(c1cc2n(n1)CC(c1ccc(Cl)cc1)OC2)N1CCN(c2ccc(Cl)cc2)CC1 (stereo not given)	i
O=Cc1ccc(-c2cncc(C(=O)O)c2)cc1	100µM*
CC(C)(CNC(=S)NCc1ccccc1)CNC(=S)NCc1ccccc1	i

Screening results (PubChem BioAssay)
